Shown are actives, neighbours in structure and some others; about 4% of the full set was active somewhere.
KKLEB cytotox: reduces viability of KKLEB cystic fibrosis airway cells | activity change (cytotoxicity), % at 5 µM | AID 602141 | actives 0.36% (n = 360,000) | KKLEB CF airway cells viability, ATPlite luminescence, overnight; stronger effect = lower value; cells stimulated with P. aeruginosa culture filtrate;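 active = corrected activity change at or below -50% at 5 µM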
Peg3 prom inh-1: inhibitors of Peg3 promoter; AID 588405; HeLa PEG-Prom luciferase reporter, luminescence, overnight; inhibition, % at 20 µM; actives 1.7% (n = 360,000);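 active = inhibition of at least 50% at 20 µM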
CF NFkB block: blocks PAF-induced NF-kB reporter in cystic fibrosis cells; KKLEB NF-kB-GFP reporter, GFP fluorescence overnight; inhibition, % at 5 µM; actives 0.86% (n = 360,000);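 active = at least 50% inhibition at 5 µM, scaled per plate between neutral and stimulator controls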;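 note: PAF is a Pseudomonas aeruginosa culture filtrate used as stimulus; plate controls were PAF-stimulated DMSO wells for no effect and unstimulated DMSO wells for full effect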
TWEAK-Fn14 inh: inhibitors of TWEAK-Fn14 interaction signaling; TWEAK-stimulated Fn14 reporter cells, luciferase luminescence, 8 h; inhibition, % at 10 µM; actives 2% (n = 360,000); AID 1159606; in the data active = inhibition above about 50%
HIF-2a block: blocks HIF-2a reporter activity; inhibition, % at 18.8 µM; 786-0 RCC cells HIF-2a reporter, luciferase luminescence, overnight; actives 0.72% (n = 360,000);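 active = inhibition of the luminescence signal of 40% or more relative to plate controls, in a single-dose primary screen at 18.75 µM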
TROY signal inh: inhibitors of TROY-dependent NF-kB signaling; actives 0.98% (n = 360,000); inhibition, % at 10 µM; Q293 LMP1-TROYcd NF-kB luciferase reporter, 4 h;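 active = compounds whose plate-normalised and pattern-corrected inhibition of the luciferase reporter signal at the single screening dose is 50% or more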
Peg3 prom inh-2: confirmation of Peg3 promoter inhibitors; actives 84% (n = 1,300); shares compounds with Peg3 prom inh-1; AID 602417; HeLa PEG-Prom luciferase reporter, luminescence, overnight; inhibition, % at 20 µM;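 active = at 20 µM dose, 40% or more inhibition averaged across four replicates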
CF NFkB inh conf: confirmation of cystic fibrosis induced NF-kB inhibitors | shares compounds with CF NFkB block | KKLEB CF airway cells, PAF-induced NF-kB-GFP fluorescence, overnight | inhibition, % at 5 µM | actives 64% (n = 1,300); in the data active = inhibition above about 40%;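 note: stimulus PAF is a Pseudomonas aeruginosa filtrate and not platelet activating factor; plate controls were DMSO wells with stimulus for no effect and unstimulated DMSO wells for full effect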
HIF-2a inh conf: HIF-2a inhibition, single concentration confirmation | shares compounds with HIF-2a block | 786-0 RCC cells, HIF-2a luciferase reporter luminescence, overnight | inhibition, % at 18.8 µM | actives 56% (n = 1,800);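 active = mean inhibition across four replicates of at least 40 percent at the single tested concentration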
HIF-1a counter: HIF-1a inhibition counter-screen for HIF-2a hits | shares compounds with HIF-2a block | MiaPaCa-2 HIF-1a luciferase reporter, desferoxamine, overnight | inhibition, % at 18.8 µM | actives 72% (n = 1,800) | AID 651589;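 active = mean inhibition of the reporter signal across four replicates at the single tested dose of 50% or more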
* = called active by the depositor.

How did C[C@H]1CCC[C@@H](O)CCC/C=C/c2cc(O)cc(O)c2C(=O)O1 do in these assays?
KKLEB cytotox: 0.5; Peg3 prom inh-1: 64.4*; CF NFkB block: 51.1*; TWEAK-Fn14 inh: 59.0*; HIF-2a block: -6.0; TROY signal inh: 19.7; CF NFkB inh conf: 46.5*

Results for CC(=O)OC1CCC2(C)C(CCC3C4CC(N5CC5)C(C(C)=O)C4(C)CC(=O)C32)C1 (configuration not stated) ?
KKLEB cytotox: 11.6; Peg3 prom inh-1: -11.6; CF NFkB block: 0.0; TWEAK-Fn14 inh: -13.8; HIF-2a block: 24.1; TROY signal inh: 7.6

How did COCCCNC(=O)c1c(N)n(Cc2ccco2)c2nc3ccccc3nc12 do in these assays?
KKLEB cytotox: -6.2; Peg3 prom inh-1: 11.6; CF NFkB block: -20.2; TWEAK-Fn14 inh: 18.9; HIF-2a block: 8.7; TROY signal inh: 6.2

How did Cc1nc2ncnn2c(C)c1CCC(=O)N1CCC2(CC1)OCCO2 do in these assays?
KKLEB cytotox: 8.1; Peg3 prom inh-1: 4.6; CF NFkB block: 5.0; TWEAK-Fn14 inh: -7.9; HIF-2a block: 7.5; TROY signal inh: -3.6

What do the screens show for `C1=NCCCN2CCCCC12` (configuration not stated)?
KKLEB cytotox: -13.2; Peg3 prom inh-1: -9.3; CF NFkB block: 12.7; TWEAK-Fn14 inh: 12.8; HIF-2a block: 21.7; TROY signal inh: -0.1

Results for O=C1NC(=O)N(Cc2ccccc2)C(=O)/C1=C\C=C\c1ccco1 ?
KKLEB cytotox: -50.9*; Peg3 prom inh-1: 88.9*; CF NFkB block: 74.4*; TWEAK-Fn14 inh: 11.2; HIF-2a block: 45.7*; TROY signal inh: -7.3; Peg3 prom inh-2: 62.5*

What do the screens show for `CNC(=O)Oc1ccccc1C1CCCCC1`?
KKLEB cytotox: -15.4; Peg3 prom inh-1: 14.0; CF NFkB block: 18.8; TWEAK-Fn14 inh: -0.2; HIF-2a block: 5.5; TROY signal inh: -1.9

Results for CC(C)(C)n1nnnc1C(CCc1ccccc1)N1CCC(n2c(=O)[nH]c3ccccc32)CC1 (configuration not stated) ?
KKLEB cytotox: -5.4; Peg3 prom inh-1: 83.6*; CF NFkB block: -18.8; TWEAK-Fn14 inh: 21.9; HIF-2a block: -27.4; TROY signal inh: 39.0; Peg3 prom inh-2: 82.4*

Results for COc1cc(C2c3cc4c(cc3CC3COC(=O)C32)OCO4)cc(OC)c1OC (configuration not stated) ?
KKLEB cytotox: -23.0; Peg3 prom inh-1: -14.4; CF NFkB block: 41.4; TWEAK-Fn14 inh: -1.6; HIF-2a block: 7.0; TROY signal inh: 3.2

Results for Cn1cccc1/C=C1\C(=O)NC(=O)N(Cc2ccco2)C1=O ?
KKLEB cytotox: -10.1; Peg3 prom inh-1: 21.8; CF NFkB block: 18.6; TWEAK-Fn14 inh: 23.0; HIF-2a block: 13.8; TROY signal inh: 2.4

What do the screens show for `N#Cc1c(Br)n(C2OC(CO)C(O)C2O)c2ncnc(N)c12` (configuration not stated)?
KKLEB cytotox: -23.7; Peg3 prom inh-1: 61.1*; CF NFkB block: 73.0*; TWEAK-Fn14 inh: 49.3; HIF-2a block: -13.4; TROY signal inh: 10.8; CF NFkB inh conf: 84.0*

What do the screens show for `Cc1ccc(C(O)(C(=O)OC(C)C)C(O)c2ccc(F)cc2)cc1` (configuration not stated)?
HIF-2a block: 2.1

How did CSCCC(c1nnnn1-c1c(C)cccc1C)N1CCC2(CC1)C(=O)NCN2c1ccccc1 (configuration not stated) do in these assays?
KKLEB cytotox: -0.7; Peg3 prom inh-1: 33.5; CF NFkB block: -22.4; TWEAK-Fn14 inh: 30.0; HIF-2a block: -43.7; TROY signal inh: 34.5

Results for Cc1c(CCC(=O)N2C[C@H]3C[C@@H](C2)c2cccc(=O)n2C3)c(=O)oc2c(C)c(O)ccc12 ?
KKLEB cytotox: -2.9; Peg3 prom inh-1: -7.2; CF NFkB block: -7.2; TWEAK-Fn14 inh: 18.4; HIF-2a block: -1.0; TROY signal inh: -2.4

Results for O=C1NC(=O)N(Cc2ccco2)C(=O)/C1=C/C=C/c1ccco1 ?
KKLEB cytotox: -15.4; Peg3 prom inh-1: 62.9*; CF NFkB block: 77.6*; TWEAK-Fn14 inh: 34.6; HIF-2a block: 87.0*; TROY signal inh: 14.5; Peg3 prom inh-2: 73.1*

Results for C[C@H]1CCC[C@H](O)CCCCCc2cc(O)cc(O)c2C(=O)O1 ?
KKLEB cytotox: 10.7; Peg3 prom inh-1: 22.3; CF NFkB block: 34.9; TWEAK-Fn14 inh: 31.2; HIF-2a block: 6.8; TROY signal inh: 9.8

Results for CC1CCC[C@H](O)CCCCCc2cc(O)cc(O)c2C(=O)O1 (some centres not stated) ?
KKLEB cytotox: 0.4; Peg3 prom inh-1: 15.4; CF NFkB block: 29.6; TWEAK-Fn14 inh: -5.9; HIF-2a block: 7.2; TROY signal inh: -5.5

Results for NC(=O)c1c(Br)n(C2OC(CO)C(O)C2O)c2ncnc(N)c12 (configuration not stated) ?
KKLEB cytotox: -30.1; Peg3 prom inh-1: 43.7; CF NFkB block: 60.7*; TWEAK-Fn14 inh: 17.6; HIF-2a block: 21.4; TROY signal inh: 9.8; CF NFkB inh conf: 60.5*

How did COc1cc(C2c3cc4c(c(O)c3CC3COC(=O)C32)OCO4)cc(OC)c1OC (configuration not stated) do in these assays?
KKLEB cytotox: -10.9; Peg3 prom inh-1: -19.4; CF NFkB block: 50.6*; TWEAK-Fn14 inh: 22.1; HIF-2a block: 19.6; TROY signal inh: 15.2; CF NFkB inh conf: 90.2*

What do the screens show for `Oc1ccc(Br)cc1CN1CCN(c2ccccc2)CC1`?
KKLEB cytotox: -27.2; Peg3 prom inh-1: 13.4; CF NFkB block: 62.4*; TWEAK-Fn14 inh: -64.5; HIF-2a block: 2.1; TROY signal inh: -7.0; CF NFkB inh conf: 13.0

How did COc1cccc(C2CC3C(=O)C=CC2N3Cc2ccccc2)c1 (configuration not stated) do in these assays?
KKLEB cytotox: -0.4; Peg3 prom inh-1: 68.2*; CF NFkB block: 16.7; TWEAK-Fn14 inh: 10.9; HIF-2a block: 47.9*; TROY signal inh: 16.5; Peg3 prom inh-2: 70.6*; HIF-2a inh conf: 57.3*; HIF-1a counter: 47.0
